Results filed as inconclusive are left out. A call without a number means that no potency is given here. Unmarked numbers belong to inactive results. Active and inactive are the calls of the source. Calls follow the shape of the dose curve; as a rule, active = well fitted inhibition curve with a large enough effect; inconclusive = small, poorly fitted or top-dose-only effect; inactive = no such curve, though single readings can be large or run the other way. Non-standard residues stand in square brackets, D forms with d. Residues, ends and D or L forms follow the SMILES beside them. Peptide text beside a SMILES is read from it. *: point of attachment. Sta = CC(C)C[C@H](N)[C@@H](O)CC(=O)O; Isovaleryl = CC(C)CC(=O)*
Experiment: NS1 protein of Zika virus - qHTS assay to identify small molecule inhibitors in human HEK 293 cells (AID 1347053); also: nearly all actives have a fitted effect of over 55% in size
Settings: HEK293 ZIKV MR766 infection, NS1 TR-FRET, 24 h; series mostly up to 46.1 µM; activity change, negative = inhibition: at the top concentration
Outline: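 Following 20 h seeding, HEK 293 cells took compound, then 1 h later ZIKV MR766 (MOI = 0.5). Incubation ran 24 h at 37 C before TR-FRET detection of NS1; a drop in signal indicates inhibition.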

| Structure (SMILES) | activity change, negative = inhibition [%] | Potency |
| --- | --- | --- |
| COC(=O)C1=C(C)NC(C)=C(C(=O)OCCCN2CCC(c3ccccc3)(c3ccccc3)CC2)C1c1cccc([N+](=O)[O-])c1 (centres undefined) | 2.4 | – |
| CN(C)c1ccc(O)c2c1C[C@H]1C[C@H]3[C@H](N(C)C)C(=O)C(C(N)=O)=C(O)[C@@]3(O)C(=O)C1=C2O | – | inactive |
| Cc1ccc(C)c(OCCCC(C)(C)C(=O)O)c1 | – | inactive |
| Cc1cc(=O)c2c(O)c3c(O)cc(=O)c4c3c3c(cc(O)c1c23)C(C)(C)C=4O | 2.19 | – |
| CC(C)CC(=O)N[C@H](C(=O)N[C@H](C(=O)N[C@@H](CC(C)C)[C@@H](O)CC(=O)N[C@@H](C)C(=O)N[C@@H](CC(C)C)[C@@H](O)CC(=O)O)C(C)C)C(C)C (Isovaleryl-VV[Sta]A[Sta]-OH) | -3.54 | – |
| N=C(N)c1ccc2cc(OC(=O)c3ccc(N=C(N)N)cc3)ccc2c1 | – | inactive |
| Cc1ccc(S(=O)(=O)NC(=O)NN2CC3CCCC3C2)cc1 (centres undefined) | -8.96 | – |
| Cn1c(NCCN(CCO)CCCc2ccc([N+](=O)[O-])cc2)cc(=O)n(C)c1=O | -13.6 | – |
| Nc1cc(C(Cl)=C(Cl)Cl)c(S(N)(=O)=O)cc1S(N)(=O)=O | – | inactive |
| NC(=O)Cc1cccc(C(=O)c2ccccc2)c1N | – | inactive |
| O=C(O)CCNC(=O)c1ccc(N=Nc2ccc(O)c(C(=O)O)c2)cc1 | – | inactive |
| COC(=O)[C@H](Cc1ccccc1)NC(=O)[C@@H](N)CC(=O)O (H-Asp-Phe-OMe) | – | inactive |
| C[C@H](Cn1cnc2c(N)ncnc21)OCP(=O)(O)O | -8.06 | – |
| Nc1ncn([C@H]2C[C@H](O)[C@@H](CO)O2)c(=O)n1 | – | inactive |
